# Assay results as given in PubChem BioAssay (Tox21).
# Inconclusive results are not listed. Where a call stands in place of a potency, no number is given. A number with no mark means an inactive call. Calls of active or inactive are those of the source. Calls come from the whole dose curve; as a rule, active = well fitted inhibition curve with a large enough effect in the repeat runs; inconclusive = weak or mixed curves; inactive = flat fitted curve, though single readings scatter.
# Experiment: qHTS assay to identify small molecule HDAC inhibitors (AID 1259364); note: top concentration of the series differs between compounds; nearly all actives have a fitted effect of over 45% in size
# Conditions: HCT-116 HDAC-Glo I/II luminescence, 2 h; series mostly up to 92.4 µM
# Description: U.S. Tox21 Program National Center for Advancing Translational Sciences [NCATS] NIH Chemical Genomics Center [NCGC] U.S. Environmental Protection Agency [EPA] National Institutes of Environmental Health Sciences [NIEHS] National Toxicology Program [NTP] U.S. Food and Drug Administration [FDA] Tox21 Assay Overview: Histone deacetylases (HDACs) are a group of epigenetic enzymes that regulate gene expression by histone deacetylation. HDACs are capable of introducing epigenetic modifications and such aberrations contribute to the onset and progression of several human diseases, thus making HDACs a popular therapeutic target. For identifying endogenous class I/II HDAC inhibitors a homogenous, luminogenic HDAC I/II cell based assay was used to measure the relative activity of class I and II HDACs from cells. Wild type HCT-116 cells were used to screen Tox21 libraries for identifying class I/II HDAC inhibitors.
# Tox21 Assay Protocol Summary: HCT-116 cells were dispensed at 1,500 per well in 5uL of culture medium into white solid bottom 1536-well plates (Greiner Bio-One, Monroe, NC) using a Multidrop Combi (Thermo Scientific, Waltham, MA) dispenser. The assay plates were incubated at 37 C and 5% CO2 for an overnight, and then 23nL of compounds dissolved in DMSO and positive control were transferred using a Pintool station (Wako, San Diego, CA). The assay plates were incubated at 37C and 5% CO2 for 2hr. After compound treatment, 4uL of HDAC-Glo reagent (Promega Corporation, Madison, WI) was added to each well of the assay plates using Flying Reagent Dispenser (FRD, Aurora Discovery, San Diego, CA) and incubated the assay plates at room temperature for 30min. The luminescence signal was quantified using a ViewLux plate reader (Perkin Elmer, Shelton, CT).
Structure (SMILES),Potency,"activity change, negative = inhibition"
N=C(N)N,inactive,–
CC(=O)Nc1ccc(OCCOCCOc2ccc(NC(C)=O)cc2)cc1,inactive,–
O=CN1CCCCC1,inactive,–
O=S(=O)(O)c1ccc(Cl)cc1,inactive,–
CCCC(C)C(O)CC (stereo not given),inactive,–
CC(=O)SCC(CC(=O)c1ccc(C)cc1)C(=O)O (stereo not given),inactive,–
CCCCCCCCCCCC(C)=O,inactive,–
C=CCN(CC=C)CC=C,inactive,–
Cc1cc2c(cc1CC(=O)c1sccc1S(=O)(=O)Nc1onc(C)c1Cl)OCO2,inactive,–
N=C(N)N1CCc2ccccc2C1,–,3.09% [at 8.39 µM]
CC(C)CC(O)Cc1ccccc1 (stereo not given),inactive,–
O=Cc1ccccc1S(=O)(=O)O,inactive,–
CCCCCCC(=O)c1ccccc1,inactive,–
Cc1ccc(N)nc1,inactive,–
CC(=O)OC/C=C(/C)CCC=C(C)C,inactive,–
C=CCOC(=O)CCCCCCCC,inactive,–
O=C(O)Cc1ccccc1Oc1ccc(Cl)cc1Cl,inactive,–
C=CC(=O)CC,inactive,–
Cc1cc(=O)oc2cc(O[C@@H]3SC[C@@H](O)[C@H](O)[C@H]3O)ccc12,inactive,–
NC(=O)CC[C@@H](N)C(=O)O,inactive,–

Structure (SMILES),Potency,"activity change, negative = inhibition"
CC[C@@]1(c2ccccc2)NC(=O)N(C)C1=O,inactive,–
C=COCCCCO,inactive,–
CCCCN(CCCC)CCCCCCN(CCCC)CCCC,inactive,–
CCN(CC)CC,inactive,–
N#CC1(N)CCCCC1,inactive,–
CC(C)C[P+](C)(CC(C)C)CC(C)C,inactive,–
C[C@@H](CN1CC(=O)NC(=O)C1)N1CC(=O)NC(=O)C1,inactive,–
CN(C)c1ccncc1,inactive,–
O=C(O)COc1ccc2ccccc2c1,inactive,–
CO/N=C(\C(=O)O)c1csc(NC(=O)CCl)n1,inactive,–
O=C[C@@H](O)[C@H](O)[C@H](O)CO,inactive,–
CC(C)(C)OC=O,inactive,–
CCCCCCCCCCCCCC(=O)OCC,inactive,–
O=C1CC2(CCCC2)CC(=O)N1CCNCC1COc2ccccc2O1 (stereo not given),inactive,–
Cc1ccc2ccccc2n1,inactive,–
Nc1nc(Cl)cc(Cl)n1,inactive,–
CCO/C=C1\N=C(c2ccccc2)OC1=O,inactive,–
CC(CC(=O)Cl)CC(C)(C)C (stereo not given),inactive,–
C[Si](C)(C)O[Si](O)(O)O,inactive,–
CCNC(=O)C(C)OC(=O)Nc1ccccc1 (stereo not given),inactive,–
